PubChem BioAssay
A number with no mark means an inactive call. The rule behind the calls is not given here.

Each molecule was assayed against Pantothenate synthetase (Mycobacterium tuberculosis (strain ATCC 25618 / H37Rv)) (UniProt P9WIL5) (assay: Coupled enzyme confirmation of inhibitors against recombinant Mtb PanC (AID 375;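 note: 0% = full reaction with vehicle and 100% = no enzyme background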)). Settings: coupled enzyme assay; at 10 µM, stronger effect = higher value.
Chain of Pantothenate synthetase (Mycobacterium tuberculosis (strain ATCC 25618 / H37Rv)) (P9WIL5 whole entry, looked up): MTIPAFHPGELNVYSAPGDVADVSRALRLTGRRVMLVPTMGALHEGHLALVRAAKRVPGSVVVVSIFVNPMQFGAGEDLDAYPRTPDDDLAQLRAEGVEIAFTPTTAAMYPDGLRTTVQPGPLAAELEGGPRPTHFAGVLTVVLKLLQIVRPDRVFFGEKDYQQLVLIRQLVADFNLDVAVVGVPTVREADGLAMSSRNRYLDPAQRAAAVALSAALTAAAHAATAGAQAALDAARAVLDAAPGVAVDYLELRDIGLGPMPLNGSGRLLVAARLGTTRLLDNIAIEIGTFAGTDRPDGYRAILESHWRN

`O=C1c2ccccc2S(=O)(=O)N1CC(O)Cn1c2ccccc2c2ccccc21` (stereo not given) and `Cc1c(NC(=O)c2nn(C)c(=O)c3ccccc23)c(=O)n(-c2ccccc2)n1C` are the same in inhibition: 0% for the first, 0% for the second.

`Cc1cc2n(n1)C(c1ccccc1)Nc1ccccc1-2` (stereo not given) and `Cn1c(-c2ccccc2)cnc1SCc1nc2ccccc2c(=O)[nH]1` are the same in inhibition: 7% for the first, 7% for the second.

Compared with `C(=N\n1cnnc1)/c1cccc(OCCOc2ccccc2)c1`, `c1ccc(Oc2ccc(-n3cnnn3)cc2)cc1` is higher in inhibition: 0% for the first, 3% for the second.

`COc1ccc(-c2nc(CSCC(=O)NCc3ccc4c(c3)OCO4)c(C)o2)cc1OC` and `COc1ccc(CCNC(=O)C2CCN(Cc3nc(-c4cccc(Cl)c4)oc3C)CC2)cc1OC` are the same in inhibition: 0% for the first, 0% for the second.

First: CCc1cc2c(=O)c(-c3nc4ccccc4[nH]3)coc2cc1OC(=O)N1CCOCC1
Second: COc1ccccc1N1CCN(C(=O)CSc2nc(-c3ccccc3)cc(=O)[nH]2)CC1
The inhibition of the first is higher: 7% for the first, 1% for the second.

First: O=C(NC1CCCCC1)N(Cc1ccc(F)cc1)Cc1nc2ccccc2c(=O)[nH]1
Second: COCC(=O)N(Cc1nc2ccccc2c(=O)[nH]1)Cc1cccs1
The inhibition of the first is higher: 9% for the first, 0% for the second.

First: COC(=O)c1c(C)oc2ccc(NS(=O)(=O)c3cccs3)cc12
Second: COc1cc(C)nc(NS(=O)(=O)c2ccc(C)cc2)n1
The inhibition of the first is lower: 0% for the first, 5% for the second.

`COc1cccc(NC(=O)N2CCN(c3cccc(C)c3C)CC2)c1` and `COc1cccc(-c2nnc(SCC(=O)N3CCCc4ccccc43)o2)c1` are the same in inhibition: 0% for the first, 0% for the second.

Compared with `Cn1c(=O)c2c(nc(CN3CCCCC3)n2CCc2ccccc2)n(C)c1=O`, `CC(C)Cn1c(CN2CCN(c3ccccc3F)CC2)nc2c1c(=O)[nH]c(=O)n2C` is lower in inhibition: 1% for the first, 0% for the second.

Going from `Cc1ccc(-n2cnnn2)c2cccnc12` to `Cn1cc(Cl)c(C(=O)N(Cc2ccccc2)c2ccccn2)n1`, the inhibition falls from 5% to 0%.

Going from `COCCn1c(C23CC4CC(CC(C4)C2)C3)n[nH]c1=S` to `CCOC(=O)C1CCCN(C/C(O)=C(\C#N)c2nc(-c3ccc(Cl)cc3)cs2)C1` (stereo not given), the inhibition rises from 0% to 5%.

First: Cn1c(=O)c(=O)n(C)c2cc(S(=O)(=O)N3CCCCC3)ccc21
Second: Cc1ccc(NCc2nnc(SCC(=O)N3CCCCC3)n2CC2CCCO2)c(C)c1 (stereo not given)
The inhibition of the first is higher: 14% for the first, 3% for the second.

First: O=C(c1cc2ccccc2oc1=O)N1CCSC1c1ccco1 (stereo not given)
Second: O=C(c1ccco1)N1CCN(C2=NS(=O)(=O)c3ccccc32)CC1
The inhibition of the first is higher: 8% for the first, 0% for the second.

Compared with `CNC(=O)c1ccc(N(Cc2ccccc2C)S(C)(=O)=O)cc1`, `CCOC(=O)COc1ccc(S(=O)(=O)N2CCc3ccccc3C2)cc1` is lower in inhibition: 7% for the first, 0% for the second.

Compared with `CCc1c(C)nc2ncnn2c1NCCc1ccc(OC)c(OC)c1`, `COc1ccc(-c2cc(C(F)(F)F)nc(SCC(=O)NCc3ccco3)n2)cc1OC` is higher in inhibition: 0% for the first, 3% for the second.

Compared with `CCC1(c2ccccc2)C(=O)NCNC1=O`, `O=C(CNS(=O)(=O)c1ccccc1)NCc1ccccn1` is higher in inhibition: 7% for the first, 9% for the second.

`COCC(=O)Nc1sc2c(c1C(=O)OC)C(C(=O)OC)CC2` (stereo not given) and `COC(=O)CCN(C(=O)c1ccc2c(c1)OCO2)c1ccccn1` are the same in inhibition: 0% for the first, 0% for the second.

First: CC(C)CNC(=O)C1CC(=O)OC12CCCCC2 (stereo not given)
Second: Cc1ccc(NC(=O)N2CCC(c3nc4c(nnn4Cc4cccc(Cl)c4)c(=O)[nH]3)CC2)cc1
The inhibition of the first is higher: 5% for the first, 0% for the second.

`N#Cc1c(NCc2ccccc2)ccnc1NCc1cccnc1` and `c1ccc(-n2ncc3c(NCc4cccs4)ncnc32)cc1` are the same in inhibition: 0% for the first, 0% for the second.

Going from `COc1ccc(-c2cc3c(=O)n(CC(=O)NC4CCN(Cc5ccccc5)CC4)ncn3n2)cc1` to `COCCN(CCOC)c1ncnc2c1cnn2-c1ccccc1`, the inhibition falls from 1% to 0%.
